± gives the standard deviation.
test system: MILI (PIWIL2) piRISC loaded with piRNA #1 (26 nt); assay: pre-steady-state target cleavage rate (min^-1); guide: piRNA #1 5'p-UGAGGUAGUAGGUUGUAUAGUAUCCA; MIWI and MILI are mouse PIWI proteins and EfPiwi is from a freshwater sponge; tags in brackets are library labels; higher = faster piRNA-guided slicing of the target; conditions: auxiliary factor: 500 nM mouse GTSF1
Method in brief: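 For Cleave-'n-Seq, a transcribed, DNA-blocked target RNA library […] met 1 nM active affinity-purified piRISC with one synthetic guide at 33 °C for 0–8 or 0–960 min in HEPES–potassium acetate buffer, with or without 500 nM GTSF1 partner protein. Uncleaved targets were sequenced and normalised to depth and weakly complementary targets, with three trials pooled and k3 capped at 0.0001 min^-1. A burst-and-steady-state fit supplied the pre-steady-state cleavage rate.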
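Note: 1 nM active piRISC with 0.1 nM target library at 33 °C single turnover.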

Sequence	pre-steady-state target cleavage rate
GGAGACCUAUCUAUACAACCUACUACUCUCA	0.194 ± 0.021
GGAGACCUAUCUAUACAACCUUCUACCUCA	0.00553 ± 0.0024
GGAGACCUAUGAAUACAAACUACUACCUCA	0.0186 ± 0.0035
GGAGACCUUACUAUACUACCUACUACCUCA	0.159 ± 0.014
GGAGACCAUACUAUUCAACCUACUACCACA	0.189 ± 0.023
GGAGAGGAUACUUUAGAACCUACUACCUCA	0.153 ± 0.0078
GGAGACCUUACUAUACAACGUACUAGCUCA	0.0137 ± 0.0043
GGAGACCUAUGAAUACAACCUACUUCCUCA	0.00371 ± 0.0019
GGAGACCUAUGUAUACAACCUAGAUCCUCA	0.00265 ± 0.0026
GGAGACCUAUGAAUACAACCUACGACCUCA	0.0047 ± 0.0026
GGAGACCUAUCUAUACAUCCAACUACCUCA	0.00941 ± 0.0034
GGAGACCUAACUAUACAACGUACUACCACA	0.0131 ± 0.0058
GGAGACCUAUGUAUCCAACCUACUACCUCA	0.0333 ± 0.005
GGAGACCUAUCUAAUCAACCUACUACCUCA	0.0267 ± 0.0037
GGAGACCUAUGUAUACAACCUACUACCUACA	0.0588 ± 0.0083
GGAGACCUUAGUAUACAACCUACUACCACA	0.101 ± 0.013
GGAGACCUAUGAAUACUACCUACUACCUCA	0.0049 ± 0.0017
GGAGACCUAUGAAUACAACCUACUACCUCCA	0.0129 ± 0.0043
GGAGACCUAUCAAUACAACGUACUACCUCA	0.00874 ± 0.0028
GGAGACCUAACUAUACAACCUACUAUCCUCA	0.177 ± 0.047

Sequence	pre-steady-state target cleavage rate
GGAGACCUAUCUAUACAACCUACUAGCCUCA	0.147 ± 0.02
GGAGACCUAUCUAAACAACCUACUACGUCA	0.0213 ± 0.0039
GGAGACCUAUGAAUACAUCCUACUACCUCA	0.012 ± 0.0031
GGAGACCUAUCUUUACAAGCUACUACCUCA	0.122 ± 0.01
GGAGACCUUUCUAUACAAGCUACUACCUCA	0.159 ± 0.012
GGAGUGGAUACAAUUCAACCUACUACCUCA	0.178 ± 0.0092
GGAGUGGAUACUAUACAACCUACUACCUACA	0.122 ± 0.013
GGAGACGUUACUAUACAACCUACUACGUCA	0.0772 ± 0.016
GGAGUGGAUUCUAUACAACCUACUAGCUCA	0.0603 ± 0.012
GGAGACCUAUGUAUCAACCUACUACCUCA	0.00951 ± 0.0023
GGAGACGAAACUAUACAACGUACUACCUCA	0.0174 ± 0.0054
GGAGACCUUACUAUACAACCUACUUGCUCA	0.098 ± 0.021
GGAGACCUAUGAUUACAACCUACUACCCUCA	0.00361 ± 0.0029
GGAGACCUAACAAUACAACCUACUACCACA	0.0755 ± 0.019
GGAGAGGAUACUAUAGAACCUACAACCUCA	0.00427 ± 0.0024
GGAGACCUAUGAUAUGACCUACUACCUCA	0.0053 ± 0.0031
GGAGACCUAUGAUAUGUAUCCUACUACCUCA	0.0082 ± 0.0021
GGAGACCUAUCUAUACAAGCUACUACCUCA	0.193 ± 0.017
GGAGACCUUACUAUUCAACCUAGUACCUCA	0.0486 ± 0.011

Reference: the supplement of paper PMC10338343
